Experimental findings from PubChem BioAssay AID651610 (Broad Institute, 2012) are described below.

Out of some 360,000 compounds screened, about 3,900 (1.1%) were called active. This is one part of a sample in which actives are shown more often than they occur. A number with no mark means an inactive call.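 The calls were made as follows: active = mean replicate inhibition score of at least 50 and every replicate individually at or above 50; inconclusive = only one of the two criteria met; inactive = mean below 50 and not all replicates reaching 50.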

The nature of this assay: inhibitors of HIV-1 Env-driven cell-cell fusion, primary screen, HeLa-JRFL effector, CEM21 target cells, luciferase (AID 651610).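 Also: 0% = plate neutral controls and 100% = maraviroc near 300 nM.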 As to conditions: active compounds read high; at 16.7 µM unless noted.
Broadly, the inhibition is the drop in the measured response relative to a control, in per cent. With `COc1ccc(NC(=O)N(C)C[C@@H]2Oc3ccc(NS(=O)(=O)c4ccc(C)cc4)cc3CC(=O)N([C@@H](C)CO)C[C@H]2C)cc1`, the inhibition was 4.71%.

For `CNC[C@@H]1Oc2c(NC(=O)Nc3ccc(OC)cc3)cccc2C(=O)N([C@@H](C)CO)C[C@@H]1C`, the inhibition was 5.18%.

On to `C[C@@H]1CN([C@@H](C)CO)C(=O)c2cc(NC(=O)C3CCCCC3)ccc2O[C@@H](C)CCCCO[C@H]1CN(C)C(=O)Nc1ccc2c(c1)OCO2`, for which the inhibition is -19.1%.

Turning to `C[C@@H]1CN([C@@H](C)CO)C(=O)c2cc(NC(=O)C3CCCCC3)ccc2O[C@@H](C)CCCCO[C@H]1CN(C)C(=O)CCC(F)(F)F`, the inhibition is 7.33%.

With `COc1ccc(NC(=O)Nc2ccc3c(c2)CC(=O)N([C@H](C)CO)C[C@H](C)[C@H](CN(C)S(=O)(=O)c2ccc(OC)cc2)O3)cc1`, the inhibition was 42.7%.

Regarding `C[C@@H]1CN([C@H](C)CO)S(=O)(=O)c2ccc(Br)cc2O[C@@H]1CN(C)Cc1cncnc1`, the inhibition was -25.8%.

As for `C[C@H](O)C#Cc1cnc2c(c1)C(=O)N([C@@H](C)CO)C[C@H](C)[C@@H](CN(C)C(=O)c1ccncc1)O2`, the inhibition was -14.6%.

In the case of `CCC(=O)N(C)C(c1ccccc1Cl)c1nnnn1-c1c(C)cccc1C` (centres undefined), the inhibition is 68.5% [at 12.3 µM] (active).

In the case of `CCOc1cc(/C=N/NC(=O)OC)ccc1OCCSc1ccc(Cl)cc1`, the inhibition is 4.12% [at 12.3 µM].

With `CO[C@@H]1CN(C)C(=O)c2ccc(NC(=O)c3ccc(F)cc3)cc2OC[C@H](C)NC[C@@H]1C`, the inhibition was -0.21%.

For the compound `CN1C(=O)c2cc(NC(=O)c3cnccn3)ccc2OC[C@@H]2O[C@H](CC(=O)O)CC[C@@H]21`, the inhibition was -25.8%.

Take `C[C@@H]1CN([C@H](C)CO)C(=O)c2cc(C#CC3CCCCC3)cnc2O[C@@H]1CN(C)C(=O)NC1CCCC1`: the inhibition was 10.8%.

On to `C[C@H](CO)N1C[C@H](C)[C@@H](CN(C)S(=O)(=O)c2cccc(F)c2)OCc2ccccc2-c2c(n(C)c3ccccc23)C1=O`, for which the inhibition was 56% (active).

Consider `COc1ccc(CN(C)C[C@H]2Oc3c(NS(=O)(=O)c4ccccc4)cccc3C(=O)N([C@@H](C)CO)C[C@H]2C)cc1`, for which the inhibition was 12%.

As to `CCCN1C[C@@H](C)[C@@H](OC)CN(C)C(=O)c2ccc(NC(=O)Nc3cccc(F)c3)cc2OC[C@@H]1C`, the inhibition is -6.04%.

Consider `Cc1ccc(S(=O)(=O)Nc2ccc3c(c2)C(=O)N([C@H](C)CO)C[C@@H](C)[C@@H](CN(C)S(C)(=O)=O)OCCCC[C@@H](C)O3)cc1`, for which the inhibition was -1.67%.

Consider `C[C@H](CO)N1C[C@H](C)[C@@H](CN(C)S(=O)(=O)c2cn(C)cn2)OCCCC[C@H](C)Oc2ccc(NC(=O)Cc3ccccc3)cc2C1=O`, for which the inhibition was -9.54%.

Take `COc1ccc(S(=O)(=O)Nc2cccc3c2O[C@H](CN(C)C(=O)NC(C)C)[C@H](C)CN([C@H](C)CO)C3=O)cc1`: the inhibition was -9%.

On to `Cc1ccccc1S(=O)(=O)N[C@H]1CC[C@H](CCn2cc(-c3ccc(F)cc3)nn2)O[C@H]1CO`, for which the inhibition was 4.55%.

Regarding `C=C1c2c(Cl)ccc(O)c2C(O)=C2C(=O)[C@]3(O)C(O)=C(C(N)=O)C(=O)[C@@H](N(C)C)[C@@H]3[C@@H](O)C12` (some centres undefined), the inhibition was 9.73% [at 12.3 µM].

As for `C[C@@H](NC(=O)C[C@@H]1CC[C@@H](NC(=O)C2CCOCC2)[C@@H](CO)O1)c1ccccc1`, the inhibition was -27.6%.

With `CCOC(=O)C1C(C)C(C(C)(C)C)N(S(=O)(=O)c2ccc(C)cc2)C1c1ccccc1` (centres undefined), the inhibition was 77.2% [at 12.3 µM] (active).

On to `C[C@@H]1CN([C@H](C)CO)C(=O)Cc2cc(NC(=O)CCCN(C)C)ccc2O[C@@H]1CN(C)S(=O)(=O)c1cccs1`, for which the inhibition is -1.4%.

As to `Cc1noc(C)c1NC(=O)N[C@H]1CC[C@H](CC(=O)N2CCCCC2)O[C@@H]1CO`, the inhibition is 4.43%.

As to `C[C@H](CO)N1C[C@H](C)[C@@H](CN(C)C(=O)Nc2ccc3c(c2)OCO3)OCCCC[C@H](C)Oc2ccc(NC(=O)Nc3ccc4c(c3)OCO4)cc2C1=O`, the inhibition was -2.35%.

As to `C[C@@H]1CN([C@H](C)CO)C(=O)c2cccc(NC(=O)Nc3cccc4ccccc34)c2O[C@@H]1CN(C)C(=O)Nc1cccc2ccccc12`, the inhibition was -85%.

Consider `Cc1ccc(S(=O)(=O)Nc2ccc3c(c2)C(=O)N([C@@H](C)CO)C[C@@H](C)[C@@H](CN(C)Cc2ccc(C(F)(F)F)cc2)OCCCC[C@@H](C)O3)cc1`, for which the inhibition is 79.2% (active).

Turning to `C/C=C/c1cnc2c(c1)C(=O)N([C@H](C)CO)C[C@H](C)[C@@H](CN(C)C(=O)Nc1ccc(C(F)(F)F)cc1)O2`, the inhibition was 0.996%.

In the case of `C[C@@H]1CN([C@@H](C)CO)C(=O)c2cc(-c3ccccc3F)cnc2O[C@H]1CN(C)C(=O)C1CC1`, the inhibition is 15%.

As for `CCCN(C)C[C@H]1Oc2ncc(C#CC3CCCCC3)cc2C(=O)N([C@H](C)CO)C[C@@H]1C`, the inhibition is 18.3%.

As to `C[C@@H]1CN([C@@H](C)CO)C(=O)c2cc(N(C)C)ccc2O[C@H]1CN(C)Cc1ccc(C(F)(F)F)cc1`, the inhibition is 14.9%.

On to `COC(=O)[C@]12C[C@H](CC(=O)NCc3ccc(C)o3)C(=O)N(CCC3=CCCCC3)C1=C[C@H](C(C)(C)C)O[C@@H]2C`, for which the inhibition was 70.3% [at 12.3 µM] (active).

Take `C[C@@H]1CCCCO[C@@H](CN(C)Cc2ccc(C(F)(F)F)cc2)[C@H](C)CN([C@H](C)CO)C(=O)c2cc(NS(=O)(=O)c3ccc(F)cc3)ccc2O1`: the inhibition is 32.9%.

`CC(=O)c1ccc(-c2nnc(CCC(=O)N(C)Cc3cnc4ccccn34)o2)s1`: the inhibition is 0.752% [at 12.3 µM].

For `C[C@H]1CN([C@@H](C)CO)C(=O)c2cccc(NC(=O)Nc3ccc(C(F)(F)F)cc3)c2O[C@H]1CN(C)S(=O)(=O)c1ccccc1`, the inhibition was 69.3% (active).

As for `C[C@@H]1CCCCO[C@@H](CN(C)S(=O)(=O)c2ccc(F)cc2)[C@@H](C)CN([C@@H](C)CO)C(=O)c2cc(NC(=O)Nc3ccc4c(c3)OCO4)ccc2O1`, the inhibition is -5.81%.

For `COc1ccccc1-c1ccc2c(c1)O[C@@H](CN(C)C(=O)Nc1ccccc1)[C@H](C)CN([C@@H](C)CO)S2(=O)=O`, the inhibition was -37.6%.

With `COc1cccc(-c2cnc3c(c2)C(=O)N([C@H](C)CO)C[C@H](C)[C@H](CN(C)C(=O)NC(C)C)O3)c1`, the inhibition was 7.31%.

Regarding `COc1ccc(-c2cnc3c(c2)C(=O)N([C@H](C)CO)C[C@H](C)[C@H](CN(C)S(=O)(=O)c2ccccc2)O3)cc1`, the inhibition is 11.4%.

As to `O=C(Nc1ccn(CCCNCc2ccc3[nH]ccc3c2)c(=O)n1)OCc1ccccc1`, the inhibition is 1.22% [at 12.3 µM].

Turning to `C[C@@H]1CN([C@@H](C)CO)C(=O)Cc2cc(NS(C)(=O)=O)ccc2O[C@H]1CN(C)S(=O)(=O)c1ccc(F)cc1`, the inhibition is -0.637%.

For `C[C@@H]1CCCCO[C@@H](CN(C)Cc2ccncc2)[C@@H](C)CN([C@@H](C)CO)C(=O)c2cc(NC(=O)Nc3ccc(F)cc3)ccc2O1`, the inhibition is -4.96%.

As to `COc1ccc(NC(=O)N(C)C[C@@H]2OCCCC[C@@H](C)Oc3ccc(N(C)C)cc3C(=O)N([C@H](C)CO)C[C@@H]2C)cc1`, the inhibition is 7.61%.

As for `C[C@@H]1CCCCO[C@@H](CN(C)CC2CCCCC2)[C@H](C)CN([C@H](C)CO)C(=O)c2cc(NC(=O)C3CCCCC3)ccc2O1`, the inhibition was 68.4% (active).

Regarding `CN1[C@@H]2c3ccc(-c4ccc(F)cc4)c(=O)n3C[C@H]1[C@H](CO)[C@H]2C(=O)NC1CCC1`, the inhibition was 0.501%.

In the case of `C[C@H](CO)N1C[C@H](C)[C@@H](CN(C)C(=O)C2CC2)Oc2cc(-c3cccc(C#N)c3)ccc2S1(=O)=O`, the inhibition was 6.81%.

Consider `CC(C)(C)OC(=O)CNC(=O)c1[nH]cnc1C(=O)N[C@@H](Cc1ccccc1)C(=O)OCc1ccccc1`, for which the inhibition is 6.73% [at 12.3 µM].

As to `C[C@@H]1CN([C@H](C)CO)C(=O)c2cc(NS(=O)(=O)c3cn(C)cn3)ccc2O[C@@H](C)CCCCO[C@H]1CN(C)C`, the inhibition was 1.08%.

Take `O=C(CSc1nc(O)c(Cc2ccccc2)c(=O)[nH]1)Nc1nc2c(s1)CCCC2`: the inhibition is 25.1% [at 12.3 µM].

With `Cc1ccc(S(=O)(=O)Nc2ccc3c(c2)C(=O)N([C@@H](C)CO)C[C@H](C)[C@@H](CN(C)C(=O)Cc2ccccc2)OCCCC[C@H](C)O3)cc1`, the inhibition was -8.35%.

On to `CCC(CC)COC(=O)C1=C(C)NC(=O)NC1c1ccc([N+](=O)[O-])cc1` (centres undefined), for which the inhibition was 29.9% [at 12.3 µM].

Turning to `C[C@@H]1CN([C@H](C)CO)C(=O)c2cccc(NS(=O)(=O)c3cn(C)cn3)c2O[C@H]1CN(C)Cc1ccc(C(=O)O)cc1`, the inhibition was 16.1%.

Turning to `CNC[C@H]1Oc2c(NC(=O)Nc3cccc4ccccc34)cccc2C(=O)N([C@H](C)CO)C[C@H]1C`, the inhibition is 56.8% (active).

For `O=C(CNS(=O)(=O)c1cccc(C(F)(F)F)c1)Nc1ccccc1F`, the inhibition was -11.7% [at 12.3 µM].

As to `COc1ccc(NC(=O)Nc2ccc3c(c2)C(=O)N([C@@H](C)CO)C[C@H](C)[C@@H](CN(C)S(=O)(=O)c2ccc(Cl)cc2)O3)cc1`, the inhibition is 7.85%.

As to `O=C(N[C@H]1CC[C@@H](CCNC(=O)C2CCC2)O[C@@H]1CO)c1ccncc1`, the inhibition is 7.35%.

In the case of `COc1cccc(CNCCc2c[nH]c3ccccc23)c1OCc1ccccc1F`, the inhibition is 79.1% [at 12.3 µM] (active).

With `C[C@@H]1CCCCO[C@@H](CN(C)Cc2ccc(C(=O)O)cc2)[C@@H](C)CN([C@@H](C)CO)C(=O)c2cc(NC(=O)Nc3ccc(C(F)(F)F)cc3)ccc2O1`, the inhibition was -4.94%.

With `CCCCCCCCN1C(=O)[C@@H](CC(=O)NCc2ccccc2)C[C@@]2(C(=O)OC)C1=C[C@H](C(C)(C)C)O[C@@H]2C`, the inhibition is 64.7% [at 12.3 µM] (active).
